Test results taken from the supplement of paper PMC10849652.
Of roughly 7,900 targets only a part is listed; those with a hit were picked by preference. About 0.6% of all pairs of compound and target were hits. Unmarked numbers belong to inactive results.

Assays:
Experiment in all cases: log2 fold change, soluble protein after heating vs DMSO (PISA); higher = thermal stabilisation; K562 cells, 10 uM, 30 min; active = over 0.2 and 3.5 SD of the protein, either way, in both replicates (recomputed)
erlotinib = compound: C#Cc1cccc(Nc2ncnc3cc(OCCOC)c(OCCOC)cc23)c1 [erlotinib]
Procedure, shortened: (§1)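 Thermal stability values are relative to control samples and come from duplicates. They are expressed as log2 fold changes. For measurement, K562 cells (2×10^6 cells/mL) received 10 μM compound for 30 min, and aliquots were heated for 3 min over 48°C-58°C, pooled, and extracted at 4°C in PBS with 0.5% NP-40. Soluble protein, the supernatant after 21,000xg for 90 min, was quantified by TMTpro 16plex LC-MS/MS with equalised channel sums.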

[1] = compound: C/C(=N\NC(=O)C1=CC(=CC=C1)S(=O)(=O)N2CCOCC2)/C3=C(C=CC(=C3)Cl)O
Procedure, shortened: as §1

[2] = compound: C1=CC(=C(C=C1Cl)C2=NC3=NC=CN=C3C(=N2)NC4=CC=NC=C4)F
Procedure, shortened: as §1

[3] = compound: C1=CC(=CC=C1C2=NC3=C(N2)C=C(C=C3)C(=O)N)OC4=CC=C(C=C4)Cl
Procedure, shortened: as §1

[4] = compound: C1=CC2=C(C=CC(=C2)/C=C\3/C(=O)NC(=NCC4=CC=CS4)S3)N=C1
Procedure, shortened: as §1

[5] = compound: C1=CC2=NC=CN=C2C=C1/C=C/3\C(=O)NC(=O)S3
Procedure, shortened: as §1

[6] = compound: C1=CC=C(C=C1)C2=NC(=C(N2)C3=CC=NC=C3)C4=CC(=C(C=C4)Cl)O
Procedure, shortened: as §1

[7] = compound: C1=CC=C2C(=C1)C3=NNC4=CC=CC(=C43)C2=O
Procedure, shortened: as §1

[8] = compound: C1CCN(C1)C(=O)NC2=CC=CC(=C2)NC3=NC=C(C(=N3)NCCC4=CN=CN4)Br
Procedure, shortened: as §1

[9] = compound: C1CN(CCC1(CC2=CC=C(C=C2)Cl)N)C3=NC=NC4=C3C=CN4
Procedure, shortened: as §1

IRAK-1-4 Inhibitor I = compound: C1COCCN1CCN2C3=CC=CC=C3N=C2NC(=O)C4=CC(=CC=C4)[N+](=O)[O-] [IRAK-1-4 Inhibitor I]
Procedure, shortened: as §1

ibrutinib = compound: C=CC(=O)N1CCC[C@@H](n2nc(-c3ccc(Oc4ccccc4)cc3)c3c(N)ncnc32)C1 [ibrutinib]
Procedure, shortened: as §1

[10] = compound: CC(=O)c1cnc2ccc(-c3cc(Cl)c(O)c(Cl)c3)nc2c1N[C@H]1CC[C@H](CN(C)C)CC1
Procedure, shortened: as §1

ralimetinib = compound: CC(C)(C)Cn1c(N)nc2ccc(-c3[nH]c(C(C)(C)C)nc3-c3ccc(F)cc3)nc21 [ralimetinib]
Procedure, shortened: as §1

[11] = compound: CC(C)(O)CC(=O)NCCn1ccc2ncnc(Nc3ccc(Oc4cccc(C(F)(F)F)c4)c(Cl)c3)c21
Procedure, shortened: as §1

[12] = compound: CC(C)C1=C2N=C(C=C(N2N=C1)NCC3=CC=CC=C3)NCCCCCCN
Procedure, shortened: as §1

[13] = compound: CC(C)C[C@@H](C=O)NC(=O)[C@H](CC(C)C)NC(=O)[C@H](CC(C)C)NC(=O)OCc1ccccc1
Procedure, shortened: as §1

pinometostat = compound: CC(C)N(C[C@H]1O[C@@H](n2cnc3c(N)ncnc32)[C@H](O)[C@@H]1O)[C@H]1C[C@@H](CCc2nc3cc(C(C)(C)C)ccc3[nH]2)C1 [pinometostat]
Procedure, shortened: as §1

[14] = compound: CC1=C(C(CC(=O)N1)C2=CC=C(C=C2)C(F)(F)F)C(=O)NC3=C(C=C4C(=C3)C=NN4)F
Procedure, shortened: as §1

[15] = compound: CC1=C(C2=C(C=C1)C(=O)C3=CC=CC=C3N2CCCN)C
Procedure, shortened: as §1

Chain of UniProt Q8N5G0 (Q8N5G0 whole entry, looked up): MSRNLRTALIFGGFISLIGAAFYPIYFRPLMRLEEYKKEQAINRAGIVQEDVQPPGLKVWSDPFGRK
Chain of UniProt Q8IWA5 (Q8IWA5 whole entry, looked up): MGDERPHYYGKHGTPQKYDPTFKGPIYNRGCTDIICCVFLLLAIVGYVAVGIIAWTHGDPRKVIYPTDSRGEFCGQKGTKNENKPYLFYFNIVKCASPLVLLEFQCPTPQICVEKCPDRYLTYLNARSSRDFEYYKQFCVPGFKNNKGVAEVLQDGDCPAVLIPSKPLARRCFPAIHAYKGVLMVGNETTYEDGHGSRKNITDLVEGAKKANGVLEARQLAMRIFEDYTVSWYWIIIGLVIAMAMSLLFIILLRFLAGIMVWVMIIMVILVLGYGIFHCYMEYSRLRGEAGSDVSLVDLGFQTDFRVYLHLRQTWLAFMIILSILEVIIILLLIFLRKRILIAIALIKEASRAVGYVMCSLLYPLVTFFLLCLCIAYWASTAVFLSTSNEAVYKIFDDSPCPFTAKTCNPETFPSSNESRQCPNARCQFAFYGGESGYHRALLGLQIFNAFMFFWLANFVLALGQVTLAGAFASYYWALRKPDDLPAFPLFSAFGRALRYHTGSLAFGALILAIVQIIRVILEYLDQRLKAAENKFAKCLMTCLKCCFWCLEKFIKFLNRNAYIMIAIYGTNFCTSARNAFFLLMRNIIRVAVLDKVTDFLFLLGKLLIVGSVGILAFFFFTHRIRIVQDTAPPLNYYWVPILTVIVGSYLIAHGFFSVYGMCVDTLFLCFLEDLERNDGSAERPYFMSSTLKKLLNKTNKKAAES
Chain of UniProt Q6P1M0 (Q6P1M0 whole entry, looked up): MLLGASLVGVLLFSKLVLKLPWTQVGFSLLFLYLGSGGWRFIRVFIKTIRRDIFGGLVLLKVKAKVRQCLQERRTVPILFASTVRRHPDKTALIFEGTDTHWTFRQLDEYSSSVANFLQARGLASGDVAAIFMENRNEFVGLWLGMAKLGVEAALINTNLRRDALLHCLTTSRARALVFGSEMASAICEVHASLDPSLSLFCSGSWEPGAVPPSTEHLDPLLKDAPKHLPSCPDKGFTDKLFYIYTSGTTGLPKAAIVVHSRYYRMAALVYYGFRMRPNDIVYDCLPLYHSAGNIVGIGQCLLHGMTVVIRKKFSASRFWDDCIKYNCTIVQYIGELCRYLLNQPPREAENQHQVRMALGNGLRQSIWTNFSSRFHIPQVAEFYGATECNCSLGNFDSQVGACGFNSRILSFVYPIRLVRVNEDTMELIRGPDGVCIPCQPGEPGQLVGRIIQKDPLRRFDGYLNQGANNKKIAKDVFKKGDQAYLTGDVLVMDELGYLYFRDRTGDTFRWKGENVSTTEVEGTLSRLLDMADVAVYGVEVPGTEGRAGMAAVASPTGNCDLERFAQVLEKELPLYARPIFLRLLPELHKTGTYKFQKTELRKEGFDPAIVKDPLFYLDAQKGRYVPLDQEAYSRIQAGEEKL
Chain of UniProt Q86UE8 (Q86UE8 whole entry, looked up): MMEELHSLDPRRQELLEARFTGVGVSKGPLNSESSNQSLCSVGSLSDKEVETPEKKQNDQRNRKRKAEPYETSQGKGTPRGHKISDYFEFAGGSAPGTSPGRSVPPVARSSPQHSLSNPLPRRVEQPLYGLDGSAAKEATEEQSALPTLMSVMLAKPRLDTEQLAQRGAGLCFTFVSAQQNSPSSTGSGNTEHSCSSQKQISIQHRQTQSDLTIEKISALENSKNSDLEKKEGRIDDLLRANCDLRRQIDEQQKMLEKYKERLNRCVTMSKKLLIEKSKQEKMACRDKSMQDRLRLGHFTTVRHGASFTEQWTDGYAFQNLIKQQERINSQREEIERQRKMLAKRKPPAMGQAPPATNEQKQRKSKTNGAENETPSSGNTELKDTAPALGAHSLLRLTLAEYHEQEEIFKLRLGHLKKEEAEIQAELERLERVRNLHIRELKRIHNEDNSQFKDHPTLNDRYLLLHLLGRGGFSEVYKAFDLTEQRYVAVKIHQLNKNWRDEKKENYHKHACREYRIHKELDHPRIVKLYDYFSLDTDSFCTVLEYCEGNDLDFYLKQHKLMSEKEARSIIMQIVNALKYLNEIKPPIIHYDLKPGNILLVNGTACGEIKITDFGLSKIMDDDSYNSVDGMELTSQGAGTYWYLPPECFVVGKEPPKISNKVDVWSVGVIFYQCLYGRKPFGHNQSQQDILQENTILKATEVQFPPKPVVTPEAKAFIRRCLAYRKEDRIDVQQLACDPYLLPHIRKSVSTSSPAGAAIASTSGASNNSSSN
Chain of UniProt O75663 (O75663 whole entry, looked up): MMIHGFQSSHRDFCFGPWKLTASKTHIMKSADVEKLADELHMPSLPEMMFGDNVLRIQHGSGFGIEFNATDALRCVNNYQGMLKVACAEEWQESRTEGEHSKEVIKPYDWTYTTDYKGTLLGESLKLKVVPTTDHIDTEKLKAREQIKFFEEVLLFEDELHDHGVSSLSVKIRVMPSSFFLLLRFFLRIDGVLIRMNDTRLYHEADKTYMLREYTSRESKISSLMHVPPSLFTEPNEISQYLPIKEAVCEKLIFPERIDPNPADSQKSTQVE
Chain of UniProt Q92544 (Q92544 whole entry, looked up): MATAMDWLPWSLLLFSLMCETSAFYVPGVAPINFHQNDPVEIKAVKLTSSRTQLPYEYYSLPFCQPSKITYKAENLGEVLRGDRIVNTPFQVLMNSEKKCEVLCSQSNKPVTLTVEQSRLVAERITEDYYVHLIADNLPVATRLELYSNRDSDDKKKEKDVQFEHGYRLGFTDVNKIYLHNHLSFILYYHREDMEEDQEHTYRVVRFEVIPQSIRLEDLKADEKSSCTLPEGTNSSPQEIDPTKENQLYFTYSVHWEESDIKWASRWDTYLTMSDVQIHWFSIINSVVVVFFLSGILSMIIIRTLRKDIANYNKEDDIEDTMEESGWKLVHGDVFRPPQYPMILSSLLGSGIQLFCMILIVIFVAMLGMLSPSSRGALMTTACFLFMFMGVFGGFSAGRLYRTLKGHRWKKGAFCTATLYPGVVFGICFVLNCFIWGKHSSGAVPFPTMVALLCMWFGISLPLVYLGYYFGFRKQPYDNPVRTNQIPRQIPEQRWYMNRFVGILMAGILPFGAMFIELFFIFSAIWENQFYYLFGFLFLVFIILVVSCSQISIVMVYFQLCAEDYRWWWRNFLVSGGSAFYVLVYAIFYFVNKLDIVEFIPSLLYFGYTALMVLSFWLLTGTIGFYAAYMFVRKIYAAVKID
Chain of UniProt Q15833 (Q15833 whole entry, looked up): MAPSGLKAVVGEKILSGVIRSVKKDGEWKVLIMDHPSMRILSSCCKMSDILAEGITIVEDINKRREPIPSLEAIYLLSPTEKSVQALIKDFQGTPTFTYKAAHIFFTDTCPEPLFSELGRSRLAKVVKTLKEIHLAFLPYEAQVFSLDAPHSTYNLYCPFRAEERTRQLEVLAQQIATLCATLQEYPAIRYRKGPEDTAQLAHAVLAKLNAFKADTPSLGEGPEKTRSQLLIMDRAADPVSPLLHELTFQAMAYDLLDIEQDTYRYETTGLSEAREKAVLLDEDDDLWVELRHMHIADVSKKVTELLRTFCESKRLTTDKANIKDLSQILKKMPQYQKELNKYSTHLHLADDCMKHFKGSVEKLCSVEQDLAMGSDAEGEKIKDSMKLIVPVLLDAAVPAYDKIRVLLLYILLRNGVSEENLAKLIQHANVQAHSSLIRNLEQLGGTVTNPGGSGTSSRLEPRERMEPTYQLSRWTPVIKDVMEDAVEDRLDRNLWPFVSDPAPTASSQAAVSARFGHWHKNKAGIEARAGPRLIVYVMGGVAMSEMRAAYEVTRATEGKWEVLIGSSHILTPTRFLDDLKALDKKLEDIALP
Chain of UniProt Q969X1 (Q969X1 whole entry, looked up): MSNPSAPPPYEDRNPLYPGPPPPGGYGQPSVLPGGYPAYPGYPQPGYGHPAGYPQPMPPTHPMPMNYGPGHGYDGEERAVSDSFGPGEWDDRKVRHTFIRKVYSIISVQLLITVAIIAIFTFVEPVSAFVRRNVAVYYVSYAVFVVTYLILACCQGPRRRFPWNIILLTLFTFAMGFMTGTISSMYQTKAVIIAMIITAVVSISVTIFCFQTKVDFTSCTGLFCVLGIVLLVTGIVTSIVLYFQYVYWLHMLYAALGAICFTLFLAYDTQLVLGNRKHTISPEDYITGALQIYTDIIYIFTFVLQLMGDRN
Chain of UniProt P12931 (P12931 whole entry, looked up): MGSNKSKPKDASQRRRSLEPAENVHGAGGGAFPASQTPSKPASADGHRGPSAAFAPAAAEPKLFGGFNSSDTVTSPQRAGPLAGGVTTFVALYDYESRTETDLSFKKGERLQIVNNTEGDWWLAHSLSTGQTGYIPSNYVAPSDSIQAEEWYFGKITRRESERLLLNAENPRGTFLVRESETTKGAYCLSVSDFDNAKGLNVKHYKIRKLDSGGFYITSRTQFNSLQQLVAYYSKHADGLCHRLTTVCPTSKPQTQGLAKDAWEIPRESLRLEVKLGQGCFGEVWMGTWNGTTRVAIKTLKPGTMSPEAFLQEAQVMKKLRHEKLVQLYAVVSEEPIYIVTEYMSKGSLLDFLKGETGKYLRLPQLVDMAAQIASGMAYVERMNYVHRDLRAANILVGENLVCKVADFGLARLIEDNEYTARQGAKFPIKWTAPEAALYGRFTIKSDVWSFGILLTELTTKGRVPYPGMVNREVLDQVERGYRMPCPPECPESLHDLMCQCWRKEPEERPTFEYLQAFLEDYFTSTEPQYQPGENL
Chain of UniProt Q96BZ9 (Q96BZ9 whole entry, looked up): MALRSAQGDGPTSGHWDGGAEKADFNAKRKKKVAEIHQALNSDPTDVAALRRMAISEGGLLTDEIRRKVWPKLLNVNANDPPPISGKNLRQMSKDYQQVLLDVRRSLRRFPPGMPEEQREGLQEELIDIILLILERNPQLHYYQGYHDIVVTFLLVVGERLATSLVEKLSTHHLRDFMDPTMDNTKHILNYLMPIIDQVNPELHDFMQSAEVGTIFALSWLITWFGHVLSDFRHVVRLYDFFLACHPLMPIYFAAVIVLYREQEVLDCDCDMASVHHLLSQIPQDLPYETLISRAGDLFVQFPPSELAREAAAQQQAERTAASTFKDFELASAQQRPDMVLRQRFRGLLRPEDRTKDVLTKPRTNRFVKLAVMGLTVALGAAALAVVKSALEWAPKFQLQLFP

Target	log2 fold change (erlotinib)	log2 fold change [1]	log2 fold change [2]	log2 fold change [3]	log2 fold change [4]	log2 fold change [5]	log2 fold change [6]	log2 fold change [7]	log2 fold change [8]	log2 fold change [9]	log2 fold change (IRAK-1-4 Inhibitor I)	log2 fold change (ibrutinib)	log2 fold change [10]	log2 fold change (ralimetinib)	log2 fold change [11]	log2 fold change [12]	log2 fold change [13]	log2 fold change (pinometostat)	log2 fold change [14]	log2 fold change [15]
TM9SF4 (UniProt Q92544)	-0.015	0.011	-0.006	0.052	-0.054	-0.002	0.008	0.038	-0.012	0.066	-0.006	0.008	-0.016	0.031	-0.006	-0.033	0.029	0.016	-0.015	0.077
TIPRL (UniProt O75663)	0.055	0.097	0.031	0.009	0.049	0.036	-0.002	0.03	0.021	-0.041	-0.011	-0.005	-0.067	-0.007	-0.065	-0.173	0.048	-0.015	0.069	0.017
SNX6 (UniProt Q9UNH7)	0.093	0.056	0.035	0.017	0.042	-0.057	-0.053	-0.159	0.053	-0.018	0.012	0.035	-0.233	-0.035	-0.249	-0.234	0.013	0.048	0.026	-0.013
TBC1D20 isoform 3 (UniProt Q96BZ9)	0.022	0.195	0.094	0.083	0.047	-0.015	-0.048	-0.048	–	–	0.02	0.004	-0.124	-0.104	-0.087	-0.099	-0.017	0	-0.061	–
TCERG1 (UniProt O14776)	0.072	0.154	0.152	-0.017	0.067	-0.022	0.015	0.027	-0.104	-0.029	-0.062	-0.073	-0.065	-0.035	-0.172	-0.086	-0.041	-0.039	-0.016	0.062
SSRP1 (UniProt Q08945)	-0.018	0.143	0.005	0.014	0.029	0.022	-0.016	-0.029	-0.052	0.009	-0.044	-0.037	-0.138	-0.022	-0.008	-0.119	0	-0.036	-0.02	-0.554 (active)
SPAST (UniProt Q9UBP0)	0.139	0.129	0.032	-0.046	0.06	0.028	0.007	0.064	-0.048	-0.004	0.054	-0.015	-0.073	0.015	-0.157	-0.063	0.013	0.002	-0.019	0.114
SLC35B4 (UniProt Q969S0)	-0.055	0.194	-0.033	0.105	0.085	0.024	–	-0.243	-0.015	-0.231	0.092	0.023	0.184	–	0.098	-0.02	–	-0.056	-0.055	0.059
SMIM20 isoform 2 (UniProt Q8N5G0)	-0.039	-0.111	0.427 (active)	0.054	-0.088	0.088	0.023	-0.051	-0.016	-0.06	–	-0.01	-0.023	-0.056	-0.061	0.024	0.006	–	0.05	-0.058
SLC44A2 isoform 2 (UniProt Q8IWA5)	0.059	0.028	-0.059	-0.054	0.019	-0.096	0.073	-0.065	-0.105	0.01	0.092	0.055	0.034	-0.128	-0.006	0.296 (active)	-0.047	0.056	-0.078	0.034
SLC27A4 (UniProt Q6P1M0)	0.039	0.013	-0.023	0.032	0.082	-0.02	0.002	0.061	-0.017	0.062	-0.042	0.022	-0.034	0.003	0.072	-0.11	-0.044	0.039	0.047	0.104
TMBIM1 (UniProt Q969X1)	0.092	-0.139	0.122	-0.017	0.198	-0.025	0.517 (active)	-0.069	0.172	0.049	–	0.037	-0.126	0.264	0.16	-0.066	-0.166	–	-0.107	0.089
STXBP2 isoform 3 (UniProt Q15833)	0.088	0.139	-0.109	-0.049	0.096	-0.004	0.05	0.026	-0.058	-0.166	-0.11	-0.057	-0.021	0.172	-0.065	-0.364 (active)	0.147	0.189	0.023	0.025
STOM (UniProt P27105)	-0.027	-0.087	-0.011	0.1	0.054	0.04	-0.188	-0.038	0.004	-0.079	-0.039	0.019	-0.018	-0.054	0.004	-0.064	0.14	0.028	0.014	0.039
SMARCA4 (UniProt P51532)	0.02	0.073	0.032	0.102	0.035	-0.001	-0.096	-0.124	–	–	-0.155	-0.136	-0.056	0.255	0.027	-0.397	0.16	0.193	–	–
TLK2 isoform 2 (UniProt Q86UE8)	0	0.008	0.04	0.074	-0.041	-0.016	0.064	0	0.017	-0.048	0.035	-0.011	-0.144	-0.003	-0.077	0.011	0.025	-0.004	-0.015	0.282 (active)
SRC isoform 2 (UniProt P12931)	-0.014	-0.034	-0.006	0.153	0.088	0.022	0.036	-0.049	-0.073	-0.025	-0.018	–	-0.251	-0.136	-0.22	0.159	0.05	0.087	0.067	0.02
